# Test system: Perkinsus marinus PRA240
# Experiment: ATP content (proliferation) relative to DMSO control; higher = more parasite growth (less inhibition)
# Details: 20 µM; 4 days
# Protocol: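 Perkinsus marinus PRA240 trophozoites (2-5x10^6 cells/ml, 100 µl, 96-well) were exposed once to MMV Malaria Box compounds at 20 µM (0.1% DMSO) in triplicate. ATP content (ATPlite bioluminescence) was read at day 4 post-exposure and normalised to DMSO + cells control wells (100% activity). Compounds were identified by joining plate and well to the Malaria Box list.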
row,SMILES,ATP content [%]
1,COc1cccc(C(=O)Nc2ccc(-c3nc4ccccc4[nH]3)cc2)c1,108
2,O=C(Nc1ccc(N2CCN(Cc3ccccc3)CC2)cc1)c1cccs1,86.8
3,COc1cc(C(=O)ON=C(N)Cc2cccc3ccccc23)cc(OC)c1OC,87.4
4,COc1ccc(CN2CCCC(C(=O)c3ccc(C(F)(F)F)cc3)C2)c(O)c1 (stereo not given),117
5,Cc1cc(NC(=O)c2ccc(-c3ccccc3)cc2)no1,69.1
6,COc1cccc(C(=O)NC(c2ccc(C)cc2)c2cc(Cl)c3cccnc3c2O)c1 (stereo not given),39.5
7,CCOC(=O)C1=C(C)N=c2sc(=Cc3ccccc3O)c(=O)n2C1c1ccc(OC)c2ccccc12 (stereo not given),196
8,COc1ccc(C2c3ccc4ccccc4c3Oc3ncn(CCCN(C)C)c(=N)c32)cc1 (stereo not given),202
9,O=C1C2=C(Nc3ccccc3SC2c2ccccc2)c2ccccc21 (stereo not given),17.1
10,CCc1ccc(Nc2cc(C)nc3nc(C)nn23)cc1,139
11,CCCCNCC(O)(c1ccc(Cl)cc1)c1ccc(Cl)cc1,103
12,CN(C)c1ccc(N=Cc2ccc(N3CCOCC3)cc2)cc1,108
13,Cc1ccnc(NC(c2cccc(OCc3ccccc3)c2)c2ccc3cccnc3c2O)c1 (stereo not given),57.2
14,CCOC(=O)C1(Cc2ccccc2)CCN(Cc2cccc(OC)c2O)CC1,143
15,COc1ccc(C2c3ccc4ccccc4c3Oc3ncn(CCCn4ccnc4)c(=N)c32)cc1OC (stereo not given),121
16,CC1(c2ccccc2)Nc2ccccc2-c2nc3ccccc3n21 (stereo not given),109
17,O=C(Nc1ccsc1C(=O)NC1CCCCC1)c1ccc(F)cc1,90
18,CCOc1ccc(Nc2ccnc3cc(Cl)ccc23)cc1,55.2
19,Clc1cc(Br)ccc1-c1ccc(CNCC2CCNCC2)o1,243
20,Cn1c(=O)c2cc(C(=O)NCCCN3CCCCCC3)sc2c2ccccc21,86.3

row,SMILES,ATP content [%]
1,CCN(CC)c1cc(C)c2cc(NC(=O)c3cccc(OC)c3)ccc2n1,74
2,OC(CNCC1CCCO1)Cn1c2ccc(Cl)cc2c2cc(Cl)ccc21 (stereo not given),142
3,CN(C)c1ccc(-c2nc3cc(N)ccc3[nH]2)cc1,0.856
4,Cc1ccc(F)cc1NC(=O)c1cc(Cl)ccc1Nc1ccccc1,113
5,Cc1ccc(Nc2nc(N)c3ccccc3n2)cc1Cl,4.69
6,COc1ccc(C2N(C)c3ccccc3N2C)cc1,101
7,CC1CCN(Cc2c(O)ccc3cc(-c4nc5ccccc5s4)c(=O)oc23)CC1,124
8,O=C1c2ccc3c4c(ccc(c24)C(=O)N1CCCCO)C(=O)N(CCCCO)C3=O,50.5
9,CCCN(CCC)CCCNC(=O)c1cc2c(-c3ccc(OC)c(OC)c3)nn(C)c2s1,80.3
10,O=C(NC1CCCC1)c1ccc(N2CCC(NCc3cccc(C(F)(F)F)c3)CC2)cc1,103
11,OC(CNC1CCCC1)Cn1c2ccccc2c2ccccc21 (stereo not given),148
12,Cc1ccc(CN2CCC(C(=O)Nc3ccc(-c4cc5ccccc5[nH]4)cc3)CC2)o1,83.4
13,Cc1ccccc1OCCSc1nc2ccc(NC(=O)c3ccccc3)cc2s1,50.6
14,Oc1ccc(-c2nc(-c3ccc4oc5ccc(-c6[nH]c(-c7ccc(O)cc7)nc6-c6ccccc6)cc5c4c3)c(-c3ccccc3)[nH]2)cc1,124
15,COc1ccc(CCn2c(=N)c(C(=O)NCc3cccnc3)cc3c(=O)n4cccc(C)c4nc32)cc1,140
16,COc1cc2cc(C(=O)Nc3ccccc3)c(N)nc2cc1OC,44.3
17,CCCn1c(=N)c(C(=O)NC2CCCCC2)cc2c(=O)n3cccc(C)c3nc21,64.4
18,COc1ccc(-c2nc(N3CCN(C(=O)C4CCCCC4)CC3)c3c4c(sc3n2)CCCC4)cc1,69.7
19,COc1cc(SC)ccc1C(=O)N1CCCC(C)C1 (stereo not given),134
20,COc1cccc(Nc2nc(N)c3ccccc3n2)c1,9.11
